Assay outcomes deposited in PubChem by The Scripps Research Institute Molecular Screening Center.
The sample as a whole holds a higher share of hits than the screen did.
TTR transcr act = TTR transcription activators in neuroblastoma reporter cells, primary screen, cell-based, luminescence, SH-SY5Y, TTR promoter Gaussia luciferase; 100% = recombinant luciferase protein wells; activation, % at 16.7 µM; 1.3% of 92,000 active; AID 1117267, 2014;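 active means activation above the mean of all tested compounds plus 3 SD, cut at about 9.5% in these data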;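 further: cells exposed to compounds for one day before reading; 0% = median of all test compound wells on the plate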
TTR inh HuH7 = TTR promoter reporter inhibitors in hepatoma cells, counter-screen for TTR transcription activator project, cell-based, luminescence, HuH7 hepatoma | HuH7 TTR promoter-Gaussia luciferase reporter | inhibition, % at 16.7 µM | shares compounds with TTR transcr act | 4% of 1,100 active;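 active means average inhibition above the solvent-only control wells' mean plus 3 SD, cut at about 15% in these data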;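 further: 0% = cells with DMSO only and 100% = cells with inhibitor control FD; inhibitors lower well luminescence so higher value means more inhibition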
TTR act confirm = TTR transcription activators, retest, confirmation, cell-based, luminescence, SH-SY5Y, triplicate; shares compounds with TTR transcr act; SHSY5Y TTR promoter Gaussia luciferase; 100% = purified Lucia enzyme wells, no cells; activation, % at 16.7 µM; 1,100 tested, under 10 active;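 active means mean activation above a set limit taken from the earlier primary screen, cut at about 11% in these data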;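 further: 0% = DMSO-treated cells and 100% = recombinant Lucia luciferase without cells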
Active calls of the source: *.

SMILES	TTR transcr act	others
C=CCN1C(=O)[C@H](CC(=O)N2CCOCC2)[C@@]2(C(=O)OCC)CCCC=C12	1.6
CC(C)COc1ccc(-c2csc(N3CCC(C(N)=O)CC3)n2)cc1	-3.7
C/C=C/C(=O)OCC(=O)Nc1ccc(OC)c(Cl)c1	11.8*	TTR inh HuH7=-10.4;TTR act confirm=0.7
CCN(C(=O)[C@@H](C1CC1)[C@@H](O)c1ccc(Cl)cc1)c1ccccc1	2.5
CCOC(=O)N1CCN(C(=O)C[C@H]2C[C@@]3(C(=O)OC)C(=C[C@H](C4CCCC4)O[C@@H]3C)N(CCC3=CCCCC3)C2=O)CC1	2.0
CC(C)(N[C@@H](Cc1c[nH]c2ccccc12)C(=O)NCCCc1ccccc1)C(=O)NCc1ccccc1	-0.6
CN(C)c1cccc(-c2cnc(N3CCC(C(N)=O)CC3)nc2)c1	0.7
Cc1cc(NCCO)c2cc(O)ccc2n1	5.9
COc1ccc(/C=N/NC(=O)COc2cccc3cccnc23)cc1OC	-0.9
Cc1cc(C)cc(C(=O)N2CCC(CCC(=O)NC3CC3)CC2)c1	-0.3
O=C(NCCc1ccccc1)OCc1cn(Cc2cc(F)ccc2F)nn1	1.4
O=C(NC(=S)N1CCN(c2ccc(F)cc2)CC1)c1ccccc1	-1.0
Cc1cccc(OCCCC(=O)Nc2ccc(N(C)C)cc2)c1	4.4
O=C(Nc1ccc(F)cc1)OCc1cn(Cc2cc(F)ccc2F)nn1	1.7
O=C(Nc1ccc(Cl)cc1)O[C@@H]1CC[C@@]23CCCN2C(=O)CCC[C@H]3C1	0.9
COC(=O)c1cccc(Cn2ccc3ccc(-c4ccc5ccn(Cc6cccc(C(=O)OC)c6)c5c4)cc32)c1	0.7
C[C@@H]1CN([C@@H](C)CO)C(=O)CCCn2cc(nn2)CO[C@H]1CN(C)C(=O)Cc1ccccc1	0.1
CCOC(=O)CSCC(=O)Nc1ccc(S(=O)(=O)N2CCCCC2)cc1	-2.1
O=C(Cc1cccs1)N1CCN(S(=O)(=O)c2ccccc2)CC1	1.1
COc1ccc([C@H]2C[C@H](O)[C@@H](n3cc(C4CC4)nn3)CN2C(=O)c2cccs2)cc1	1.3
COc1cc(S(=O)(=O)NC2CCCCC2C)ccc1-n1cnnn1 (stereo not given)	14.0*	TTR inh HuH7=-10.6;TTR act confirm=-0.2
CCN1C(=O)[C@H]2[C@@H](c3ccc(OC)cc3)N[C@]3(CCCN(Cc4ccccc4)C3=O)[C@H]2C1=O	-0.4
Cc1ccc(-c2c(NC(=O)Nc3ccc(F)cc3)nc3ncccn23)cc1	-1.6
Cc1ccccc1CN1[C@@H](C)[C@H](c2ccccc2)Oc2cccc(N3CCCC3)c2S1(=O)=O	-1.0
O=C(OCc1ccccc1)[C@H](Cc1ccccc1)NC(=O)[C@@H]1CC=C[C@@H]2CCN(Cc3ccc(Cl)cc3)C(=O)[C@@H]21	0.0
SMILES	TTR transcr act	others
O=C1CCC[C@H]2C[C@H](NCc3ccco3)CC[C@]23CCCN13	0.4
COc1ccc(NC(=O)CSCC(=O)Nc2ccc(S(=O)(=O)N3CCCC3)cc2)cc1	0.0
C=CC[C@H](CC(=O)NCCO)C(=O)NCCOC(=O)[C@@H](CC=C)CC(=O)OC(C)(C)C	13.0*	TTR inh HuH7=-8.5;TTR act confirm=1.4
O=C(NCc1ccco1)O[C@H]1CC[C@@]23CCCN2C(=O)CCC[C@H]3C1	0.6
O=C(NCCc1nc2ccccc2n1C/C=C/c1ccccc1)C1CCCCC1	-0.5
O=C(NCCc1ccccc1)OCc1cn(-c2c(F)cccc2F)nn1	0.6
O=C1C2C3C=CC(C4CC34)C2C(=O)N1c1cccc2ccccc12 (stereo not given)	-2.0
Cc1ccc(C(=O)NCCCc2ccccc2)s1	67.3*	TTR inh HuH7=-7.3;TTR act confirm=0.6
Cc1ccccc1OCC(=O)NNC(=O)CCc1ccccc1	10.2*	TTR inh HuH7=-9.7;TTR act confirm=-0.1
COc1ccc(-c2[nH]nc3oc(=O)cc(C)c23)cc1	16.1*	TTR inh HuH7=-17.5;TTR act confirm=-0.6
CC(C)CNC(=O)OCc1cn(Cc2ccc(C(F)(F)F)cc2)nn1	0.6
Cc1cccnc1NC(=S)NC(=O)/C=C/c1ccco1	11.6*	TTR inh HuH7=-0.1;TTR act confirm=-0.2
C/C(=N\Nc1ncc(Br)cn1)c1cccc([N+](=O)[O-])c1	13.5*	TTR inh HuH7=20.5*;TTR act confirm=-1.0
CCC[C@H]1[C@@H](NC(=O)C2CCOC2)CC[C@@]23CCCN2C(=O)CCC[C@@H]13 (stereo not given in full)	-1.6
C#CCNC(=O)C[C@@H]1C(=O)N(CCc2ccc(Cl)cc2)C2=CCCCC[C@]21C(=O)OC	0.9
COC(=O)[C@]12C[C@H](CC(=O)N3CCN(C(=O)c4ccco4)CC3)C(=O)N(Cc3ccco3)C1=C[C@H](C1CCCC1)O[C@@H]2C	-0.5
COc1cc2c(=O)n(CC3CCCO3)c(=O)n(CC(=O)Nc3ccc(F)cc3F)c2cc1OC (stereo not given)	0.4
O=C(O)CCCCN1C(=O)C=CC1=O	-0.3
O=S1(=O)c2ccc(N3CCCC3)cc2Oc2ccccc2CN1Cc1cn(Cc2cccc(F)c2)nn1	-0.2
O=C(Nc1sc2c(c1-c1nc3ccccc3s1)CCNC2)C(F)(F)F	-0.2
C#CCNC[C@@H]1CSCCS(=O)(=O)N1	0.5
Cc1ccc([C@H]2C[C@H](n3cc(-c4ccc(F)cc4)nn3)[C@@H](O)CN2C(=O)C2CCCCC2)cc1	6.0
Clc1ccccc1OCc1nc(-c2ccc(Br)o2)no1	0.8
O=C(c1ccccc1)c1cccn1CC(=O)N1CCCCCC1	10.4*	TTR inh HuH7=-10.7;TTR act confirm=0.4
O=S1(=O)c2ccc(N3CC[C@H](O)C3)cc2OCCCN1C1CC1	3.1
SMILES	TTR transcr act	others
CC1CC(C)CN(C(=O)c2cccc(NC(=O)CC3SC(N4CCCCC4)=NC3=O)c2)C1 (stereo not given)	4.2
C[N+]1=C2N[C@@H](c3ccccc3)CC(=O)N2/C(=C\c2ccccc2)[C@@H]1Cc1ccccc1	-1.1
Cc1ccccc1Cn1cc(COC(=O)N(C)Cc2ccccc2)nn1	11.9*	TTR inh HuH7=17.6*;TTR act confirm=-1.3
COc1ccccc1CNC(=O)N1CCN(S(=O)(=O)c2ccc(Cl)cc2)CC1	37.6*	TTR inh HuH7=-13.6;TTR act confirm=0.4
S=c1[nH]nc(COc2ccccc2)n1/N=C/C=C/c1ccco1	3.2
COC(=O)C[C@@H]1CC[C@H]2[C@@H](COc3ccc(NC(=O)Nc4cccc(F)c4)cc3C(=O)N2C)O1	-1.5
COC(=O)[C@]12C[C@H](CC(=O)NCC34CC5CC(CC(C5)C3)C4)C(=O)N(Cc3ccc4c(c3)OCO4)C1=C[C@H](C(C)C)O[C@@H]2C1CC1	-0.2
Cc1ccc(C)c(NC(=O)[C@@H]2CCCN2S(=O)(=O)c2cccc3cccnc23)c1	-0.6
COP(=O)(CC(=O)O)C(CC(C)C)NC(=O)OCc1ccccc1 (stereo not given)	0.1
O=C(Nc1ccon1)C12CC3CC(C1)CC(n1cnc([N+](=O)[O-])n1)(C3)C2	-0.3
